Measured values published in PubChem BioAssay (NCATS).
Records with an inconclusive call do not appear. Entries that show only a call come without a potency. Activity calls are given as the source filed them. Unless noted, calls follow the shape of the full dose curve.

Experiments:
[1] = molecular target: Bile acid receptor (Homo sapiens) (UniProt Q96RI1); experiment: qHTS assay for small molecule antagonists of farnesoid X receptor signaling (AID 588526)
Outline: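 Concentration-response titrations were fitted to the Hill equation for half-maximal inhibition and maximal response, with data normalised to 50 uM chenodeoxycholic acid and DMSO control wells. Cells: FXR-UAS-bla HEK293T, dialyzed FBS.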

[2] = molecular target: Bile acid receptor (Homo sapiens) (UniProt Q96RI1); experiment: qHTS assay for small molecule agonists of farnesoid X receptor signaling (AID 588527); details: HEK293T FXR-UAS-bla, beta-lactamase ratio, 16 h; activation: stronger effect = higher value; also: series mostly up to about 77 µM
Outline: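 FXR-UAS-bla HEK293T cells (10% dialyzed FBS) preincubated 5-7 h at 37 C, then compounds at up to 92 uM for 16 h at 37 C. CCF4 beta-lactamase read-out after 2 h RT. Normalized to chenodeoxycholic acid (100 uM) and DMSO; Hill fit gave EC50 and efficacy.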

[3] = qHTS assay for small molecule antagonists of peroxisome proliferator-activated receptor delta signaling (AID 588535; active = well fitted inhibition curve with a large enough effect in the signal ratio, with a control signal flat, not every such curve was filed as active; the % refers to the signal ratio;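 as to max response: cells co-treated with a PPAR-delta agonist as stimulator during compound exposure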); details: HEK293T PPARd-UAS-bla, beta-lactamase FRET ratio, 18 h; 460 nm channel
Outline: (§1)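 Compounds tested in titration on PPAR-delta-UAS-bla HEK293T cells grown in charcoal/dextran-stripped serum (2%); beta-lactamase activity read via CCF4 emission at 460 and 530 nm.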

[4] = molecular target: Peroxisome proliferator-activated receptor delta (Homo sapiens) (UniProt Q03181); experiment: as above
Sequence of Peroxisome proliferator-activated receptor delta (Homo sapiens) (Q03181 whole entry, looked up): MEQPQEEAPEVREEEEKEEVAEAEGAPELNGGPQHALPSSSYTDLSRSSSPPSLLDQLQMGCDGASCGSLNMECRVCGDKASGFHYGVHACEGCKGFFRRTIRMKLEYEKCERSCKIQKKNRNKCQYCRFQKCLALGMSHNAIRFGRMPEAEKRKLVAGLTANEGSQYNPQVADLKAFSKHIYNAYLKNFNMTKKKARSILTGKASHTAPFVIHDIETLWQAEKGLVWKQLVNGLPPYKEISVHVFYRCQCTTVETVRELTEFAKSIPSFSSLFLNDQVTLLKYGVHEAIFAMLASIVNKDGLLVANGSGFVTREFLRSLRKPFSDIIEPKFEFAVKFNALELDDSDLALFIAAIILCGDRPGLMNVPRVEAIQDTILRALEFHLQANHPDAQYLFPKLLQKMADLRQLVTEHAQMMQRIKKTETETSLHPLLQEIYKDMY
Outline: as §1

[5] = molecular target: Peroxisome proliferator-activated receptor gamma (Homo sapiens) (UniProt P37231); experiment: qHTS assay for small molecule agonists of peroxisome proliferator-activated receptor gamma signaling (AID 588536; active = well fitted curve in the direction sought with a large enough effect in the signal ratio, with a control signal flat, not every such curve was filed as active; the % refers to the signal ratio)
Sequence of Peroxisome proliferator-activated receptor gamma (Homo sapiens) (P37231 whole entry, looked up): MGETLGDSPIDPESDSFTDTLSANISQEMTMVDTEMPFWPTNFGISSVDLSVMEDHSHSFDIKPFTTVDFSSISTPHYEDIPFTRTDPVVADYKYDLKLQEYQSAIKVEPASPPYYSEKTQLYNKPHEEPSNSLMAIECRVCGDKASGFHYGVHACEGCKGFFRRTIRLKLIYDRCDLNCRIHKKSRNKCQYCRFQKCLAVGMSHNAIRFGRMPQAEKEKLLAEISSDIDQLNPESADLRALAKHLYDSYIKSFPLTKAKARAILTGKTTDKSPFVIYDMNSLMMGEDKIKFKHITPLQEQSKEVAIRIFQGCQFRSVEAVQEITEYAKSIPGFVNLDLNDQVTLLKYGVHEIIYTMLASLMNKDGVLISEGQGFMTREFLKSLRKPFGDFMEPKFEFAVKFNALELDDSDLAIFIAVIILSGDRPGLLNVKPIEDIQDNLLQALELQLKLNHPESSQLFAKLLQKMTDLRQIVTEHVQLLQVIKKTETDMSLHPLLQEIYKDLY
Outline: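 Cells were plated and held 6–6.5 h at 37 C, then compounds were added as a titration series. After a further 16 h, CCF4 dye was loaded for 2 h at room temperature and emission at 460/530 nm recorded.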

[6] = molecular target: Peroxisome proliferator-activated receptor gamma (Homo sapiens) (UniProt P37231); experiment: qHTS assay for small molecule antagonists of peroxisome proliferator-activated receptor gamma signaling (AID 588537; active = well fitted inhibition curve with a large enough effect in the signal ratio, with a control signal flat, not every such curve was filed as active; the % refers to the signal ratio;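 also: reporter cells co-stimulated with 50 nM rosiglitazone agonist during compound treatment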)
Outline: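 HEK293 cells, PPAR-gamma-UAS-bla, 3000/well. Pre-incubation 6-6.5 h, 37 C. Compound titration with rosiglitazone 50 nM final, 16 h. CCF4 dye, 2 h RT, dual-emission fluorescence.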

[7] = qHTS assay for small molecule agonists of the antioxidant response element (ARE) signaling pathway (AID 651741; active = well fitted activation curve with a large enough effect in the signal ratio; the % refers to the signal ratio; also: potency is read from the fitted curve at half-maximal effect)
Outline: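 Beta-lactamase reporter expression driven by the antioxidant response element in HepG2 cells was detected by fluorescence with LiveBLAzer B/G FRET substrate (2 h, room temperature) following 16 h compound treatment at 37 C.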

[8] = molecular target: Glucocorticoid receptor (Homo sapiens) (UniProt P04150); experiment: qHTS assay for small molecule antagonists of glucocorticoid receptor signaling (AID 588533; active = well fitted inhibition curve with a large enough effect in the signal ratio, with a control signal flat, not every such curve was filed as active; the % refers to the signal ratio;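 also: cells stimulated with 2 nM dexamethasone as agonist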; also: potency is read from the fitted curve at half-maximal effect)
Sequence of Glucocorticoid receptor (Homo sapiens) (P04150 whole entry, looked up): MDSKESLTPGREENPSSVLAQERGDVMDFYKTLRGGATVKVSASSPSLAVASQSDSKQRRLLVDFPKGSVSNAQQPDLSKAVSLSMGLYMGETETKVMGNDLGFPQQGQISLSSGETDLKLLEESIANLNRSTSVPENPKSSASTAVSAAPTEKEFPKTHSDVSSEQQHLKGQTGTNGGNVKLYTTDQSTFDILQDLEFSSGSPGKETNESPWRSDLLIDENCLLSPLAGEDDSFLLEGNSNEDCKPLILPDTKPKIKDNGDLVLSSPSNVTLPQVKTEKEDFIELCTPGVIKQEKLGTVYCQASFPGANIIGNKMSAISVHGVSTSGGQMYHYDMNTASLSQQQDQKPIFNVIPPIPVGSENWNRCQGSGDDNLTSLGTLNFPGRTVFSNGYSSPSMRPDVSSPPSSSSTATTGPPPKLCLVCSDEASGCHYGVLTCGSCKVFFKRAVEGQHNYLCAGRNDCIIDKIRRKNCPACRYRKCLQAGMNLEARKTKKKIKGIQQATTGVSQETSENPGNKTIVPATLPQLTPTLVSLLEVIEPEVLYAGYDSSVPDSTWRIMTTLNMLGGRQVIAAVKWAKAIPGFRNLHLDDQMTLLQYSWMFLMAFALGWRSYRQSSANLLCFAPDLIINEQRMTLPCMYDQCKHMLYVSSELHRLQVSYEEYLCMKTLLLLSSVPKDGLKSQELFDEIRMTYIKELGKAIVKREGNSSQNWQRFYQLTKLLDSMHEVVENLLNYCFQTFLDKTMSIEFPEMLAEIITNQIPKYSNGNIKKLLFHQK
Outline: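 Antagonist-mode qHTS: compound titrations added to GRE-bla HeLa cells, then dexamethasone 2 nM final; 18 h, 37 C. CCF4 FRET fluorescence normalized to dexamethasone and DMSO; IC50 from Hill fit.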

[9] = qHTS assay for small molecule activators of the human pregnane X receptor (PXR) signaling pathway (AID 720659; call rule not given here)
[10] = molecular target: Cytochrome P450 3A4 (Homo sapiens) (UniProt P08684); experiment: qHTS Assay for Inhibitors and Substrates of Cytochrome P450 3A4 (AID 884; active = well fitted curve in the direction sought with a large enough effect; an effect the other way counts as inactive or inconclusive; also: potency is read from the fitted curve at half-maximal effect; nearly all actives have a fitted effect of over 50% in size)
Sequence of Cytochrome P450 3A4 (Homo sapiens) (P08684 whole entry, looked up): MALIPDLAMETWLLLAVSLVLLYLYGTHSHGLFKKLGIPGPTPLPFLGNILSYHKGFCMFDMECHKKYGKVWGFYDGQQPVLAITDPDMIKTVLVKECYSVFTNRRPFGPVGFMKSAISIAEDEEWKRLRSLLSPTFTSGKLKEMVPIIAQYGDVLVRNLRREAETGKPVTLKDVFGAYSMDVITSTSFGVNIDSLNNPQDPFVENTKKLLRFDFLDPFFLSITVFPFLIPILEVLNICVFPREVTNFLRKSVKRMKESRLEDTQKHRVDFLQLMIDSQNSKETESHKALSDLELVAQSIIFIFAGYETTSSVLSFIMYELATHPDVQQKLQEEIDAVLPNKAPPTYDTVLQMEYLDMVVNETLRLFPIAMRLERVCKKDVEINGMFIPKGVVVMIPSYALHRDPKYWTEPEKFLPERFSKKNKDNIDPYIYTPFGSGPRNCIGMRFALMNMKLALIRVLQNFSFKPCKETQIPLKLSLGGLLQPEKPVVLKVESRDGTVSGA
Outline: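 Luminescent readout of luciferin produced by CYP3A4 (20 nM) dealkylation of Luciferin-PPXE, 25 uM (its KM). NADPH-driven reaction ran 60 min at RT after 10 min compound preincubation; data scaled to 57 uM ketoconazole as 100% inhibition.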

[11] = molecular target: Cytochrome P450 3A4 (Homo sapiens) (UniProt P08684); experiment: qHTS Assay for Activators of Cytochrome P450 3A4 (AID 885; active = well fitted curve in the direction sought with a large enough effect; an effect the other way counts as inactive or inconclusive; also: nearly all actives have a fitted effect of over 65% in size)
Outline: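 Human CYP3A4 dealkylates Luciferin-PPXE to luciferin, which luciferase detection converts to light. Substrate was at its KM (25uM), buffer 200mM KPO4, reaction 60 min at RT.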

[12] = MultiTox-Fluor Cytotoxicity Assay - LYMP1-002 - Live Cells (AID 955; active = well fitted curve in the direction sought with a large enough effect; an effect the other way counts as inactive or inconclusive;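 also: potency is read from the fitted curve at half-maximal effect; cells exposed to compound for 16 hours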)
Outline: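 In this qHTS viability format, lymphoblastoid cells (LYMP1-002, human) received compound for 16 hr at 37 C. Fluorogenic GF-AFC cleavage by viable cells was detected at 405/510 nm after 1 h at room temperature.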

[13] = MultiTox-Fluor Cytotoxicity Assay - LYMP1-002 - Dead Cells (AID 960; active = well fitted curve in the direction sought with a large enough effect; an effect the other way counts as inactive or inconclusive; also: potency is read from the fitted curve at half-maximal effect; nearly all actives have a fitted effect of over 60% in size)
Outline: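 Concentration-dependent increases in membrane-leaked protease activity are quantified in LYMP1-002 cells after 16 hr treatment; values are normalized against DMSO and tetraoctylammonium bromide (15 uM) controls and AC50 derived by Hill modeling.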

[14] = molecular target: Androgen receptor (Homo sapiens) (UniProt P10275); experiment: qHTS assay for small molecule agonists of androgen receptor signaling (AID 588515; active = well fitted curve in the direction sought with a large enough effect in the signal ratio, with a control signal flat; the % refers to the signal ratio); details: AR-UAS-bla HEK293, beta-lactamase ratio, agonist 16 h; stronger effect = higher value
Sequence of Androgen receptor (Homo sapiens) (P10275 whole entry, looked up): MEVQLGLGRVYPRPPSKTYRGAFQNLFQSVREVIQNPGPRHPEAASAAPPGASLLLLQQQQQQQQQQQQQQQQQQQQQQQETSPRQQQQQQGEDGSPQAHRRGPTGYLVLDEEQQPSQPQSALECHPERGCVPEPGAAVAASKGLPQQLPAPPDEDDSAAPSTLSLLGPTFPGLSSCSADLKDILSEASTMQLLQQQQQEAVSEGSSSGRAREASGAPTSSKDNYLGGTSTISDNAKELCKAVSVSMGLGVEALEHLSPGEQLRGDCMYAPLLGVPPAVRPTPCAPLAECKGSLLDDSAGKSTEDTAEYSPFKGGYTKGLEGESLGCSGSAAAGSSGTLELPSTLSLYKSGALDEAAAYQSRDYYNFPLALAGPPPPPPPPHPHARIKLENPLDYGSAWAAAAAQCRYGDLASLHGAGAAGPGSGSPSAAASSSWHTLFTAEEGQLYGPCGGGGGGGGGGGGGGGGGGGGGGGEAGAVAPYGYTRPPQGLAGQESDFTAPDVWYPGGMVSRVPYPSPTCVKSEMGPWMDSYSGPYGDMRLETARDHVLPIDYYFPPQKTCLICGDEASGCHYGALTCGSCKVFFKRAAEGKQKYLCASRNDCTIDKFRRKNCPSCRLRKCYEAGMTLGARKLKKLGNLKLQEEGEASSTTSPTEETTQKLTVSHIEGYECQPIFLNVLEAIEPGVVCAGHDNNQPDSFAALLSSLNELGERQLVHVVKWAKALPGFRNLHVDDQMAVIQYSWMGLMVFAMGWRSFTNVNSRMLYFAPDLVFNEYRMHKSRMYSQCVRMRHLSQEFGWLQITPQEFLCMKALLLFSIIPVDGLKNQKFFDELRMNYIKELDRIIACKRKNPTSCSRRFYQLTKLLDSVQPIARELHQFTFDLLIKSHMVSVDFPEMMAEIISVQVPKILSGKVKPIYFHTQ
Outline: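 Stimulation of an AR-responsive β-lactamase reporter in GripTite HEK293 cells was measured after 16 h compound exposure at 37 °C, via CCF4 fluorescence after 2 h RT. EC50 from Hill fits, normalized to R1881 at 30 nM.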

[15] = molecular target: Androgen receptor (Homo sapiens) (UniProt P10275); experiment: qHTS assay for small molecule antagonists of androgen receptor signaling (AID 588516; active = well fitted curve in the direction sought with a large enough effect in the signal ratio, with a control signal flat, not every such curve was filed as active; the % refers to the signal ratio)
Outline: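 Compounds tested in titration against 10 nM R1881 in AR-responsive bla reporter HEK 293 cells; CCF4 fluorescence (460/530 nm) after 16 h exposure gave IC50 and efficacy.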

[16] = qHTS assay for small molecule activators of the nuclear factor-kappa B (NF-kB) signaling pathway (AID 651749; active = well fitted activation curve with a large enough effect in the signal ratio; the % refers to the signal ratio; also: series mostly up to about 77 µM); details: NF-kB-bla ME-180 cells, beta-lactamase FRET ratio, 16 h; activation: stronger effect = higher value
Outline: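 Beta-lactamase reporter expression, controlled by NF-kB response elements in ME-180 cells, was quantified fluorometrically via FRET disruption; cells at 2,000/well had been incubated with 23 nL test compound for 16 hr.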

Sequence of Bile acid receptor (Homo sapiens) (Q96RI1 whole entry, looked up): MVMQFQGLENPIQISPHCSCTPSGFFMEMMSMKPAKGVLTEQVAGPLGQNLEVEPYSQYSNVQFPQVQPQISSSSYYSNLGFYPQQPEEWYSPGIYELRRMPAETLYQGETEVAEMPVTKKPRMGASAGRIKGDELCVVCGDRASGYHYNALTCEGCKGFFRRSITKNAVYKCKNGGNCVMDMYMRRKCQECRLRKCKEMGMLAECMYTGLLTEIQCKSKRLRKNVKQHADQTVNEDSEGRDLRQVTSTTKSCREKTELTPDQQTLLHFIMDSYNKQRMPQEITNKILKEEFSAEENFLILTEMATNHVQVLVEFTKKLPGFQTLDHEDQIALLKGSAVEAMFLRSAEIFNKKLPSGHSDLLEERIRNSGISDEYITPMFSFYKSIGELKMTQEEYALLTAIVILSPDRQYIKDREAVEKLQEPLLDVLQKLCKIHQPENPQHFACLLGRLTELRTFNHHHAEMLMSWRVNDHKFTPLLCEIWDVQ

For `CCNC(=O)NC(=O)/C(C#N)=N/OC`, the Potency [1] was “inactive”, the activation [2] was -0.507% (inactive) and the max response [3] was 9.94%. The Potency [4] was “inactive”, the Potency [5] was “inactive” and the Potency [6] was “inactive”. For the same compound, the Potency [7] was 61.1 µM (active).
In the case of `CCCCC(C#N)(Cn1cncn1)c1ccc(Cl)cc1` (configuration not stated), the Potency [8] is reported as “inactive”, the max response [3] is reported as 26.8% and the Potency [4] is reported as “inactive”. The Potency [7] was “inactive”.
In the case of `CCOS(=O)(=O)OCC`, the Potency [8] is reported as “inactive”, the max response [3] is reported as -21.4% and the Potency [4] is reported as “inactive”. For the same compound, the Potency [6] was “inactive”, the Potency [7] was “inactive” and the outcome [9] was “inactive”.
For `COC(=O)c1ccccc1S(=O)(=O)NC(=O)N(C)c1nc(C)nc(OC)n1`, the activation [2] was 1.44% (inactive), the Potency [8] was “inactive” and the max response [3] was -42.2%. The Potency [4] was “inactive”, the Potency [5] was “inactive” and the Potency [6] was “inactive”. For the same compound, the Potency [7] was “inactive” and the outcome [9] was “inactive”.
For `c1cc(OCC2CO2)cc(OCC2CO2)c1` (configuration not stated), the Potency [10] was 15.8 µM (active), the Potency [11] was “inactive” and the Potency [12] was 31.6 µM (active). The Potency [13] was 25.1 µM (active), the activation [14] was -20.7% (inactive) and the Potency [15] was “inactive”. For the same compound, the activation [2] was 0.408% (inactive), the Potency [8] was “inactive” and the max response [3] was 21.9%. For the same compound, the Potency [4] was “inactive”, the Potency [5] was “inactive” and the Potency [6] was “inactive”. For the same compound, the Potency [7] was 29.8 µM (active).
In the case of `OC(Cn1cncn1)(c1ccc(F)cc1)c1ccccc1F` (configuration not stated), the Potency [5] is reported as “inactive”, the Potency [6] is reported as “inactive” and the Potency [7] is reported as “inactive”. For the same compound, the activation [16] was 0.295% (inactive) and the outcome [9] was “inactive”.
In the case of `Cc1c(COC(=O)C2C(/C=C(\Cl)C(F)(F)F)C2(C)C)cccc1-c1ccccc1` (configuration not stated), the activation [2] is reported as 2.08% (inactive), the max response [3] is reported as 11.3% and the Potency [4] is reported as “inactive”. For the same compound, the Potency [5] was “inactive” and the activation [16] was 1.42% (inactive).
For `FC(F)(F)c1ccc(OCCCOc2c(Cl)cc(OCC=C(Cl)Cl)cc2Cl)nc1`, the activation [14] was -16.8% (inactive), the Potency [15] was “inactive” and the Potency [1] was “inactive”. For the same compound, the activation [2] was -2.38% (inactive), the max response [3] was -4.25% and the Potency [4] was “inactive”. For the same compound, the Potency [5] was “inactive”, the Potency [7] was 54.5 µM (active) and the activation [16] was 0.158% (inactive). The outcome [9] was “inactive”.
In the case of `CC(C)(C#N)N=NC(C)(C)C#N`, the Potency [8] is reported as “inactive”, the max response [3] is reported as 3.24% and the Potency [4] is reported as “inactive”. For the same compound, the Potency [5] was “inactive”, the Potency [7] was “inactive” and the outcome [9] was “inactive”.
With `CNC(=O)Oc1cc(C)cc(C(C)C)c1` the max response [3] was -13.9%, the Potency [4] was “inactive” and the Potency [5] was “inactive”. For the same compound, the Potency [6] was “inactive” and the outcome [9] was “inactive”.
In the case of `CC1CCCCC1NC(=O)Nc1ccccc1` (configuration not stated), the activation [2] is reported as 2% (inactive), the Potency [8] is reported as “inactive” and the max response [3] is reported as 3.43%. For the same compound, the Potency [4] was “inactive”, the Potency [7] was 34.4 µM (active) and the activation [16] was -4.02% (inactive).
For `Oc1ccc(C2(c3ccc(O)cc3)c3ccccc3-c3ccccc32)cc1`, the Potency [8] was 44.7 µM (active).
With `CCC[CH2][Sn]([CH2]CCC)[CH2]CCC` the activation [2] was 6.72% (inactive).
